TDP1 cell noCPT – qHTS for Inhibitors of human tyrosyl-DNA phosphodiesterase 1 (TDP1): qHTS in cells in absence of CPT. DT40 Tdp1-/- hTDP1 cells, no CPT, ATP luminescence, 48 h. Potency, µM (highest dose often 46.2 µM), usual class: inhibitors. actives 15% (n = 420,000); also: nearly all actives have a fitted effect of over 55% in size
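Growth of hTDP1-complemented DT40 Tdp1-knockout cells is measured by ATP luminescence after at least 48 hr compound exposure at 37 °C, with DMSO substituting for the 20 nM CPT used in the parallel screen.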
IL-1B inflam inh – blocks inflammasome-driven IL-1 beta release; AID 743279; actives 4.7% (n = 360,000); THP-1 LPS/ATP IL-1B secretion, AlphaLISA, 16 h; stronger effect = lower value; activity change, % at 57.5 µM; in the data active = activity change below about -50%; inconclusive = mostly about -30% to -49%
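Secreted IL-1B measured by AlphaLISA bead assay after 16 h compound exposure of THP-1 cells; compounds (final up to 57.5 uM) added 1 h before LPS (250 ng/mL) and ATP (1.25 mM) stimulation; lower signal means less secretion.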
DT40 TDP1 CPT – growth inhibition of DT40 Tdp1-/-;hTDP1 cells with camptothecin (screen for TDP1 inhibitors). chicken DT40 Tdp1-/-;hTDP1 cells + 20 nM CPT, ATP luminescence, 48 h. actives 12% (n = 420,000). Potency, µM (series often up to 46.2 µM), actives largely listed as inhibitors. AID 686979; also: nearly all actives have a fitted effect of over 55% in size
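Chicken DT40 Tdp1-/- cells complemented with human TDP1, 400 cells/well, exposed to compounds plus 20 nM camptothecin for at least 48 h at 37 C; viability read as ATP content by CellTiter-Glo luminescence.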
HT1080 IDH1KD tx – HT-1080 IDH1 knockdown cell toxicity (counter line); actives 2% (n = 360,000); Potency, µM (doses to about 46.1 µM), actives largely listed as cytotoxic; AID 686971; HT-1080 IDH1 knockdown viability, ATP luminescence, 48 h
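Cytotoxicity counter-line: IDH1KD HT-1080, 48 h, CellTiter-Glo. Curves classed by r2, magnitude and activity.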
HT1080NT lethal – kills 2HG-producing HT-1080-NT fibrosarcoma cells. HT-1080-NT fibrosarcoma viability, CellTiter-Glo ATP luminescence, 48 h. Potency, µM (series often up to 46.1 µM), actives largely listed as cytotoxic. actives 1.6% (n = 360,000). AID 686970;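 also: NT is the 2HG producing partner of a matched IDH1 knockdown line; nearly all actives have a fitted effect of over 55% in size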
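HT-1080-NT; 750 cells/well; 5% FBS RPMI; 48 h compound, 37 degrees C; CellTiter-Glo luminescence; curve fitting and curve-class assignment.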
Large screens that a line does not name were inactive. Compounds with a hit are over-represented: about 19% of the library has one in this group of screens. Unless noted, calls follow the shape of the dose curve; as a rule, active = well fitted curve in the direction sought with a large enough effect; inconclusive = small, poorly fitted or top-dose-only effect, or another doubt; inactive = no such curve, though single readings can be large; an effect the other way counts as inactive or inconclusive.

O=C(Nc1ccc(-c2csc(Nc3ccccc3)n2)cc1)c1cc([N+](=O)[O-])cc(C(F)(F)F)c1	TDP1 cell noCPT 18.4µM, DT40 TDP1 CPT inconclusive
CCOC(=O)Cc1csc(NC(=O)CCS(=O)(=O)Cc2ccccc2)n1	DT40 TDP1 CPT inconclusive, HT1080 IDH1KD tx 10µM, HT1080NT lethal inconclusive
CCCN(CCC)C(=O)c1nn(C)c2c1CSc1ccc(C)cc1-2	TDP1 cell noCPT 18.4µM, DT40 TDP1 CPT inconclusive (no result: IL-1B inflam inh, HT1080 IDH1KD tx, HT1080NT lethal)
COc1ccc(-c2nc(C#N)c(N3CC(C)OC(C)C3)o2)cc1OC (stereo not given)	none
O=C(/C=C/c1cccs1)Nc1cccc(NC(=O)/C=C/c2cccs2)n1	TDP1 cell noCPT 8.2µM, DT40 TDP1 CPT 11.6µM
COc1ccc(NC(=O)C(C)Sc2cc(-c3ccccc3)nc(C)n2)cc1Cl (stereo not given)	TDP1 cell noCPT 20.6µM, DT40 TDP1 CPT 20.6µM (no result: IL-1B inflam inh, HT1080 IDH1KD tx, HT1080NT lethal)
C=CC(=O)Nc1cccc(Nc2nc(N[C@H]3CC[C@H](N(C)C)CC3)nc3c2ncn3C(C)C)c1	TDP1 cell noCPT 0.21µM, DT40 TDP1 CPT 0.15µM, HT1080 IDH1KD tx 0.65µM, HT1080NT lethal inconclusive
CC(C)(O)C#Cc1ccc(CN2CCc3nnc(CCNC(=O)c4ccco4)n3CC2)cc1	none (no result: IL-1B inflam inh, HT1080 IDH1KD tx, HT1080NT lethal)
CCOC(=O)c1c(NC(=O)c2ccc(S(=O)(=O)N(CC(C)C)CC(C)C)cc2)sc2c1CCN(C(=O)OCC)C2	TDP1 cell noCPT 0.0073µM (no result: IL-1B inflam inh, HT1080 IDH1KD tx, HT1080NT lethal)
O=C(CSc1nnc(CNC(=O)c2ccco2)o1)Nc1cccc(F)c1	none
Cc1ccccc1NC(=O)CN(c1ccc(Cl)cc1Cl)S(=O)(=O)c1ccccc1	TDP1 cell noCPT inconclusive, DT40 TDP1 CPT 18.4µM (no result: IL-1B inflam inh, HT1080 IDH1KD tx, HT1080NT lethal)
COc1ccc(CC(N)c2csc(NC(=O)Nc3cc(OC)ccc3OC)n2)cc1 (stereo not given)	TDP1 cell noCPT 5.8µM, DT40 TDP1 CPT 5.17µM, HT1080 IDH1KD tx inconclusive, HT1080NT lethal inconclusive
C/C(Sc1nnc(Cc2ccccc2)o1)=C(/O)c1ccccc1	none
NC(=O)/C=C\c1cn(-c2ccccc2)nc1-c1ccc2c(c1)OCCO2	TDP1 cell noCPT inconclusive, IL-1B inflam inh -59.9, DT40 TDP1 CPT inconclusive
COc1ccc(C[C@H]2CN3C(=NC[C@@H]3Cc3ccccc3)N2CCNC(=O)c2ccc(C)c(Br)c2)cc1	TDP1 cell noCPT 21µM, IL-1B inflam inh -52, DT40 TDP1 CPT 23µM, HT1080 IDH1KD tx inconclusive, HT1080NT lethal inconclusive
O=[N+]([O-])c1ccccc1SNc1ccccc1	IL-1B inflam inh inconclusive
CCCCc1ccc(NC(=O)c2cnccn2)cc1	none
CNCC(=O)N[C@@H](CCCN=C(N)N)C(=O)N[C@H](C(=O)N[C@@H](Cc1ccc(O)cc1)C(=O)N[C@H](C(=O)N[C@@H](Cc1cnc[nH]1)C(=O)N1CCC[C@H]1C(=O)N[C@@H](C)C(=O)O)C(C)C)C(C)C	none (no result: IL-1B inflam inh, HT1080 IDH1KD tx, HT1080NT lethal)
Cc1cc(C)cc(NC(=O)COc2coc(CN3CCc4ccccc43)cc2=O)c1	TDP1 cell noCPT inconclusive, DT40 TDP1 CPT inconclusive, HT1080 IDH1KD tx inconclusive, HT1080NT lethal inconclusive
O=C(c1ccc2c(c1)OCO2)N(Cc1ccco1)C1(C(=O)NC2CCCCC2)CCCCC1	TDP1 cell noCPT 16µM, DT40 TDP1 CPT 12µM
COc1ccc(S(=O)(=O)Nc2ccc(S(=O)(=O)Nc3cc(C)nc(C)n3)cc2)cc1OC	none
COc1ccc(OC)c(N2Cc3ccccc3C2)c1	TDP1 cell noCPT inconclusive, DT40 TDP1 CPT inconclusive
COC(=O)COc1cc(OCC(=O)OC)c2c(C)c(Cl)c(=O)oc2c1	IL-1B inflam inh -83
COCCNC(=O)C1(C)CCCN(CCS(=O)(=O)c2ccc(C)cc2)C1 (stereo not given)	none
O=C(CN1C(=O)NC2(CCc3ccccc32)C1=O)Nc1ccc(Br)cc1F (stereo not given)	DT40 TDP1 CPT inconclusive
CCC(C)n1c(=O)c2sccc2n2c(CCCC(=O)N3CCC(C(N)=O)CC3)nnc12 (stereo not given)	none
Cc1cc(NS(=O)(=O)c2ccc(NC(=O)COc3c(C)cc(Br)cc3C)cc2)no1	TDP1 cell noCPT 23.1µM, DT40 TDP1 CPT 20.6µM, HT1080 IDH1KD tx inconclusive
CCN1CCN(C(=O)c2ccc(COc3cccc(Cl)c3)o2)CC1	DT40 TDP1 CPT inconclusive, HT1080NT lethal inconclusive
C=CCn1c(NCCO)nc2c1c(=O)n(C)c(=O)n2C	TDP1 cell noCPT inconclusive, DT40 TDP1 CPT inconclusive
O=C(NCC(c1ccc2c(c1)OCO2)N1CCOCC1)C(=O)Nc1ccc(Cl)cc1 (stereo not given)	DT40 TDP1 CPT inconclusive (no result: IL-1B inflam inh, HT1080 IDH1KD tx, HT1080NT lethal)
Cc1cc(C)c2oc(=O)cc(CN3CCCCC3)c2c1	none
CCOC(=O)c1cccc(NC(=O)CN2C(=O)CC(C)(C)Sc3ccccc32)c1	TDP1 cell noCPT inconclusive, DT40 TDP1 CPT 21µM (no result: IL-1B inflam inh, HT1080 IDH1KD tx, HT1080NT lethal)
COc1ccc(-c2cnc(SCC(=O)Nc3nc(C(C)(C)C)cs3)n2Cc2ccco2)cc1	TDP1 cell noCPT 21µM, DT40 TDP1 CPT inconclusive, HT1080 IDH1KD tx inconclusive, HT1080NT lethal inconclusive
Cc1nc2ccc(S(=O)(=O)N(CC(=O)Nc3cccc(Cl)c3)Cc3ccccc3)cc2s1	TDP1 cell noCPT 16µM, DT40 TDP1 CPT inconclusive (no result: IL-1B inflam inh, HT1080 IDH1KD tx, HT1080NT lethal)
COCCN(CC(=O)Nc1cccc(C)c1C)C(=O)C1(c2ccc(Cl)cc2)CCC1	TDP1 cell noCPT inconclusive, IL-1B inflam inh -53, DT40 TDP1 CPT inconclusive
COc1cccc(Cn2c(=O)cnc3cnc(Oc4ccccc4)nc32)c1	none (no result: IL-1B inflam inh, HT1080 IDH1KD tx, HT1080NT lethal)
Cc1ccc(CNC(=O)C2CCN(S(=O)(=O)c3ccc(F)cc3)CC2)cc1	none (no result: IL-1B inflam inh, HT1080 IDH1KD tx, HT1080NT lethal)
CCN(CC)c1ccc(C(=O)NNC(=O)CNC(=O)c2cccs2)cc1	none
CC1(c2ccc(OC(F)F)cc2)NC(=O)N(CC(=O)N2CCN(C(=O)c3ccco3)CC2)C1=O (stereo not given)	none
CC(NC(=O)CCCC1=NS(=O)(=O)c2ccccc2N1)c1ccccc1 (stereo not given)	TDP1 cell noCPT inconclusive (no result: IL-1B inflam inh, HT1080 IDH1KD tx, HT1080NT lethal)
CC(=O)c1cc(F)c(N2CCOCC2)cc1C	none
CCN1CCN(C(c2cccs2)C(C)NS(=O)(=O)c2ccc(C)cc2)CC1 (stereo not given)	TDP1 cell noCPT inconclusive
